# Source: PubChem
# Most compounds without a hit are left out; they make up all but 2.6% or so of the library.
# HIF-2a block: blocks HIF-2a reporter activity; 786-0 RCC cells HIF-2a reporter, luciferase luminescence, overnight; inhibition, % at 18.8 µM; actives 0.72% (n = 360,000); AID 624352;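 active means inhibition of the luminescence signal of 40% or more relative to plate controls, in a single-dose primary screen at 18.75 µM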
# Shn3 inh set2: inhibitors of Schnurri-3 3'UTR reporter in osteoblasts. Clone20 osteoblast Shn3 3'UTR firefly luciferase, 24 h. inhibition, % at 12.5 µM. actives 0.52% (n = 360,000);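 active means mean inhibition of at least 75% with every replicate also reaching 75%; inconclusive means mean inhibition at least 75% but some replicate below; inactive means mean inhibition below 75%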;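 further: 0% = median of neutral control wells and 100% = pilot-screen positive control compound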
# CF NFkB inh: inhibitors of cystic fibrosis induced NF-kB; inhibition, % at 5 µM; KKLEB NF-kB-GFP reporter, PAF-induced, GFP fluorescence overnight; actives 0.86% (n = 360,000);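 active means at least 50% inhibition at 5 µM, scaled per plate between neutral and stimulator controls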;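 further: PAF is a Pseudomonas aeruginosa culture filtrate used as stimulus; plate controls were PAF-stimulated DMSO wells for no effect and unstimulated DMSO wells for full effect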
# KKLEB tox: CF airway cell cytotoxicity counter-screen | KKLEB CF airway cells viability, ATPlite luminescence, overnight; stronger effect = lower value; cells stimulated with P. aeruginosa culture filtrate | activity change (cytotoxicity), % at 5 µM | actives 0.36% (n = 360,000) | AID 602141;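 active means corrected activity change at or below -50% at 5 µM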
# Peg3 prom inh-1: reduces Peg3 promoter-driven luciferase expression in HeLa; actives 1.7% (n = 360,000); HeLa PEG-Prom luciferase reporter, luminescence, overnight; inhibition, % at 20 µM;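 active means inhibition of at least 50% at 20 µM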
# Peg3 prom inh-2: confirmation of Peg3 promoter inhibitors; AID 602417; actives 84% (n = 1,300); shares compounds with Peg3 prom inh-1; HeLa PEG-Prom luciferase reporter, luminescence, overnight; inhibition, % at 20 µM;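 active means at 20 µM dose, 40% or more inhibition averaged across four replicates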
# Numbers without * were called inactive; ? = inconclusive; . = no result given.
SMILES,HIF-2a block,Shn3 inh set2,CF NFkB inh,KKLEB tox,Peg3 prom inh-1,others
CC1(c2ccc(Cl)cc2)NC(=O)N(CC(=O)NC2CCCCC2)C1=O (stereo unspecified),19,-6,8,6,9,
CC(C)(CNC(=O)c1cc2c(s1)CCCC2)N1CCOCC1,-1,13,-20,17,-2,
Cc1ccc(C(=O)Nc2cnc3ccccc3c2)cc1,84*,86*,-5,-20,99*,Peg3 prom inh-2=94*
Cc1ccc(S(=O)(=O)Cc2ccc(C(=O)OCc3ccccc3)cc2)cc1,7,3,10,-3,10,
C/C(=N\NC(=O)c1ccn[nH]1)c1cn(C)nc1C,-148,-19,-23,20,-89,
COc1cccc(C(=O)NCCS(=O)(=O)NCc2ccccn2)c1,7,15,-16,-7,9,
Cc1nc(C)c(CCNC(=O)c2ccccc2Br)s1,1,7,5,2,-12,
Cc1cc(C)n(-c2nc3c(c(=O)[nH]c(=O)n3C)n2CC(O)COc2ccccc2C)n1 (stereo unspecified),15,-7,-3,-8,5,
CN1C(=O)c2cccc(NCCCN3C(=O)c4ccccc4C3=O)c2C1=O,2,-7,-3,-11,16,
Cc1nnc(C)n1/N=C/c1cc2ccccc2nc1Cl,15,7,-16,1,78*,
Cc1cc(-n2c(SCC(=O)Nc3ccc(Br)cc3)nc3n[nH]c(C)c3c2=N)ccc1Cl,2,54,32,-20,85*,Peg3 prom inh-2=40
CC(C)CCNC(=O)C1CCN(S(=O)(=O)c2ccc(-n3cnnn3)cc2)CC1,3,-5,-34,-5,9,
O=C1OC(N2C(=O)CC[C@H]2C(=O)Nc2ccc3c(c2)OCO3)c2ccccc21 (stereo partly specified),-23,-13,1,2,-32,
CN1CCN(c2nc(-c3ccccc3)nc3c2oc2ccccc23)CC1,9,-12,-59,-2,66*,Peg3 prom inh-2=-3
COc1cccc(NC(=O)CN(C)C(=O)c2cc(-c3ccc(F)cc3)nc3ccccc23)c1,-8,13,1,-19,63*,Peg3 prom inh-2=73*
CN(C)CCCNc1ncnc2oc(-c3ccccc3)c(-c3ccccc3)c12,-6,22,8,-13,97*,Peg3 prom inh-2=97*
Cc1c(C(=O)Nc2ccc(S(=O)(=O)N(C)C3CCN(C)CC3)cc2)oc2c(Cl)cccc12,-27,59,-10,-30,99*,Peg3 prom inh-2=99*
COc1ccccc1-n1cc(-c2ccc(Cl)cc2)[nH]c1=O,-29,0,-10,1,-19,
Cc1ccc(-c2nn3c(C)nnc3c3ccccc23)cc1S(=O)(=O)NCCO,-7,11,-60,6,3,
CC(C)NC(=O)NC(=O)COC(=O)c1c2c(nc3ccccc13)CCC2,16,66,18,1,92*,Peg3 prom inh-2=86*
CSc1nnc(NC(=O)c2nc(S(=O)(=O)Cc3ccccc3)ncc2Cl)s1,3,96*,91*,-82*,105*,
Cc1cccc(OCC(=O)NCC(=O)N/N=C/c2cc(Br)cc(Br)c2O)c1,14,43,9,0,57*,Peg3 prom inh-2=63*
CSC1=C(C#N)C(=O)NC(c2ccccc2O)S1 (stereo unspecified),20,7,-14,2,8,
CCN(CC)CCNC(=O)Cc1nn(CC)c(=O)c2ccccc12,-9,-20,10,12,9,
CCOc1ccc(N2CC(C(=O)N3CCN(C(=O)c4ccco4)CC3)CC2=O)cc1 (stereo unspecified),9,-15,-10,12,5,
SMILES,HIF-2a block,Shn3 inh set2,CF NFkB inh,KKLEB tox,Peg3 prom inh-1,others
COc1ccc2sc(-c3ccccc3OC)c(-c3ccc(SC)cc3)c2c1,-11,.,.,.,.,
CCOc1cccc(-c2nn3c(-c4ccco4)nnc3s2)c1,-104,-20,-10,-14,-139,
O=C(COC(=O)c1c2c(nc3ccccc13)/C(=C\c1cccs1)CCC2)Nc1ccccc1,16,47,-38,15,55*,Peg3 prom inh-2=60*
CC(c1ccccc1C(O)(c1ccccc1)c1ccccc1)N(C)C (stereo unspecified),2,11,22,-14,10,
COc1ccc(-c2ccc3[nH]c4c(c3c2)CCN2C[C@@H]([C@H](C)O)[C@@H](N(C)C(=O)Nc3cc(Cl)cc(Cl)c3)C[C@@H]42)cc1,9,20,1,1,64*,Peg3 prom inh-2=61*
Cc1ccc(C)c(S(=O)(=O)N2CCN(c3nc(-c4cccnc4)nc4ccccc34)CC2)c1,-9,12,13,2,64*,Peg3 prom inh-2=47*
O=C(Nc1ccc2oc(-c3ccncc3)nc2c1)c1ccc([N+](=O)[O-])o1,6,?,48,-20,102*,Peg3 prom inh-2=98*
C[C@@H]1CCCCO[C@H](CN(C)Cc2ccc(C(=O)O)cc2)[C@@H](C)CN([C@H](C)CO)C(=O)c2cc(NC(=O)CCC(F)(F)F)ccc2O1,18,12,1,0,-20,
COc1ccc2nc(C)cc(Nc3ccc(C)cc3)c2c1,10,8,-20,10,24,
O=C(O)c1ccccc1C(=O)Nc1ccccc1,1,-8,-6,14,6,
Cc1ccc(C(=O)Nc2nc3ccccc3[nH]2)cc1,63*,32,-9,-52*,71*,Peg3 prom inh-2=64*
CN(CC(=O)Nc1ccc(Cl)c(C(F)(F)F)c1)C(=O)c1cc(-c2ccncc2)nc2ccccc12,17,26,-1,-22,77*,Peg3 prom inh-2=92*
CC(=O)Nc1ccc(Oc2ccc(S(=O)(=O)N3CCCC3)cn2)cc1,3,-5,-13,7,4,
COc1ccc(OC)c(-c2cc(C(=O)N3CCN(c4ncccn4)CC3)c3ccccc3n2)c1,11,12,-4,-4,55*,Peg3 prom inh-2=52*
CC1=NN(c2nc(-c3ccc(C)cc3)cs2)C(=O)C1N=Nc1ccc(C(N)=O)cc1 (stereo unspecified),7,66,76*,-66*,102*,Peg3 prom inh-2=30
O=C(C[C@H]1C[C@H](C(=O)N2CCCCC2)[C@@]2(CCc3ccccc3)c3[nH]c4ccc(Cl)cc4c3CCN2C1=O)NCCc1ccccn1,7,33,35,2,69*,Peg3 prom inh-2=88*
CC1CCN(c2ccc3c(c2)S(=O)(=O)c2cccc(C(=O)NC[C@@H]4CCCO4)c2C3=O)CC1,-137,2,-14,5,-44,
O=C(NCCc1ccccc1)c1ccc2c(c1)OCO2,54*,22,11,-5,58*,Peg3 prom inh-2=52*
Cc1ccc(C(=O)CCC(=O)NC2=NCCS2)cc1,-16,-9,-6,10,-18,
COc1cc(C(=O)N/N=C(\c2ccccc2)c2ccccn2)cc(OC)c1OC,29,89*,16,2,107*,Peg3 prom inh-2=81*
O=C(CSCc1ccc(Cl)cc1)Nc1ccc(-c2nnc(-c3ccccc3)o2)cc1,-3,44,40,-42,51*,
N#Cc1ccc(C(C(=O)NC2CCCCC2)n2c(=O)c(-c3ccccc3)nc3ccccc32)cc1 (stereo unspecified),9,.,.,.,.,
CN1CCC(NC(=O)c2cc(-c3cccc(Br)c3)nc3ccccc23)CC1,-19,-33,-11,-4,105*,Peg3 prom inh-2=79*
